According to PubChem BioAssay:
Calls of active or inactive are those of the source.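 How the source made its calls, unless noted: active means at least 20% inhibition of 6-phosphogluconate dehydrogenase activity; inactive means the rest.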

Test system: not listed separately
Test: NPC library primary testing for decreased DLD-1 cell viability via CellTiter-Glo (AID 1117346;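 active means compounds that lower survival of DLD-1 colon cancer cells in the luminescence readout, no cutoff given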)
Settings: DLD-1 viability, CellTiter-Glo luminescence; at 20 µM (top of the series)

SMILES	viability decrease (inhibition)
O=C(O)c1cc(O)c(O)c(O)c1	39.5% (inactive)
Cc1c(C(N)=O)cc([N+](=O)[O-])cc1[N+](=O)[O-]	19.3% (inactive)
Nc1ccc(S(=O)(=O)Nc2ccc(Cl)nn2)cc1	0.7% (inactive)
CCCc1cc(C(N)=S)ccn1	-3.5% (inactive)
CCCCC(CC)CN1CN(CC(CC)CCCC)CC(C)(N)C1 (stereo unspecified)	105% (active)
C[N+]12CCC(CC1)C(OC(=O)C(O)(c1ccccc1)c1ccccc1)C2 (stereo unspecified)	-13.7% (inactive)
C=CCSCC1Nc2cc(Cl)c(S(N)(=O)=O)cc2S(=O)(=O)N1 (stereo unspecified)	1.8% (inactive)
Oc1c(Cl)cc(Cl)cc1Sc1cc(Cl)cc(Cl)c1O	102% (active)
CCOc1ccc(Cc2nccc3cc(OCC)c(OCC)cc23)cc1OCC	62.3% (active)
O=C1C(O)=C(O)C(=O)C(O)=C1O	23.1% (inactive)
Oc1ccc(Cl)c2cccnc12	43.6% (inactive)
COc1ccc(C2C(=O)c3ccccc3C2=O)cc1	11% (inactive)
C[C@@](Cc1ccc(O)c(O)c1)(NN)C(=O)O	11.7% (inactive)
O=C(O)c1ccccc1OP(=O)(O)O	-7.1% (inactive)
Nc1ccc(N=Nc2ccccc2)c(N)n1	16% (inactive)
C=CCc1ccc(O)c(OC)c1	-4.6% (inactive)
COc1ccc(-c2cc(C(F)F)nn2-c2ccc(S(N)(=O)=O)cc2)cc1F	1.8% (inactive)
Cc1c(NC(=O)c2cccnc2)c(=O)n(-c2ccccc2)n1C	-19.7% (inactive)
COc1ccc2cc1Oc1ccc(cc1)C[C@H]1c3c(cc4c(c3Oc3cc5c(cc3OC)CCN(C)[C@@H]5C2)OCO4)CCN1C	87.3% (active)

SMILES	viability decrease (inhibition)
CN1CCCN=C1COC(=O)C(O)(c1ccccc1)C1CCCCC1 (stereo unspecified)	33.9% (inactive)
O=C(OCC(O)CO)c1ccccc1Nc1ccnc2cc(Cl)ccc12 (stereo unspecified)	6.3% (inactive)
Cc1cc(=O)[nH]c(=S)[nH]1	0.15% (inactive)
COc1cccc(OC)c1C(=O)N[C@@H]1C(=O)N2[C@@H]1SC(C)(C)[C@@H]2C(=O)O	-4.8% (inactive)
O=C1c2cccc(O)c2C(=O)c2c(O)cccc21	9.7% (inactive)
CC(=O)N(O)CCCCCNC(=O)CCC(=O)N(O)CCCCCNC(=O)CCC(=O)N(O)CCCCCN	31.5% (inactive)
CC1(C)O[C@@H]2C[C@H]3[C@@H]4C[C@H](F)C5=CC(=O)CC[C@]5(C)[C@H]4[C@@H](O)C[C@]3(C)[C@]2(C(=O)CO)O1	-16.6% (inactive)
COc1cc(NS(=O)(=O)c2ccc(N)cc2)ncn1	3.8% (inactive)
Cc1onc(-c2ccccc2)c1C(=O)N[C@@H]1C(=O)N2[C@@H]1SC(C)(C)[C@@H]2C(=O)O	-3.8% (inactive)
CCCCOc1ccc(CC(=O)NO)cc1	11.6% (inactive)
CCC(=O)O[C@H]1[C@H](O[C@@H]2[C@@H](C)[C@H](O[C@H]3C[C@@](C)(OC)[C@@H](O)[C@H](C)O3)[C@@H](C)C(=O)O[C@H](CC)[C@@](C)(O)[C@H](O)[C@@H](C)C(=O)[C@H](C)C[C@@]2(C)O)O[C@H](C)C[C@@H]1N(C)C	-12.4% (inactive)
CC(=O)Nc1ccc(OCC(O)CNC(C)C)cc1 (stereo unspecified)	42% (inactive)
Cc1c(N(C)CS(=O)(=O)O)c(=O)n(-c2ccccc2)n1C	3.35% (inactive)
CC(=O)Nc1ccccc1	3.55% (inactive)
O=C(CCCCC(=O)Nc1c(I)cc(I)c(C(=O)O)c1I)Nc1c(I)cc(I)c(C(=O)O)c1I	-2.6% (inactive)
O=C(O)c1ccccc1C(=O)Nc1ccc(S(=O)(=O)Nc2nccs2)cc1	-5.15% (inactive)
Cc1c(NC(C)C)c(=O)n(-c2ccccc2)n1C	-1.3% (inactive)
CC[C@]12CCCN3CCc4c(n(c5ccccc45)[C@@](O)(C(=O)OC)C1)[C@@H]32	-31.5% (inactive)
Cc1cc(C)cc(OCC2CNC(=O)O2)c1 (stereo unspecified)	6% (inactive)

Target: 6-phosphogluconate dehydrogenase, decarboxylating (Homo sapiens) (UniProt P52209)
Sequence (P52209 whole entry, looked up): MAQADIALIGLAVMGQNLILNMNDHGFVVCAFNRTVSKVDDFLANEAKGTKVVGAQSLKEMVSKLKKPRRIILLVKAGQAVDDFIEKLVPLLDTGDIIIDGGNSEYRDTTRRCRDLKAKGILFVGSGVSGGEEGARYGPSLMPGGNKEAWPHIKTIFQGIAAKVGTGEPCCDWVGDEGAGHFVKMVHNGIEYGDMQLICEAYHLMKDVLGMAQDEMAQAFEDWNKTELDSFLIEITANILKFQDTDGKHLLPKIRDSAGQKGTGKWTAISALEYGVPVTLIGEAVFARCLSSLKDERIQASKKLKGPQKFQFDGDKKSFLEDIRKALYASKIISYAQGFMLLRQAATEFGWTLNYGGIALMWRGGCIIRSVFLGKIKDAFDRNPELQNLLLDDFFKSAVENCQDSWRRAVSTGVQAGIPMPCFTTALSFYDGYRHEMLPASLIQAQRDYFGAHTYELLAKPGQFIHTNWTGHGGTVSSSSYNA
Test: inhibition of human phosphogluconate dehydrogenase – biochemical, recombinant enzyme, NADPH absorbance, primary screen (AID 1159550)
Settings: recombinant 6PGD, NADPH absorbance 341 nm; at 10 µM; hits give high values

SMILES	inhibition
O=C(O)c1cc(O)c(O)c(O)c1	3.08% (inactive)
Cc1c(C(N)=O)cc([N+](=O)[O-])cc1[N+](=O)[O-]	-17.5% (inactive)
Nc1ccc(S(=O)(=O)Nc2ccc(Cl)nn2)cc1	10.1% (inactive)
CCCc1cc(C(N)=S)ccn1	3.48% (inactive)
CCCCC(CC)CN1CN(CC(CC)CCCC)CC(C)(N)C1 (stereo unspecified)	-10.4% (inactive)
C[N+]12CCC(CC1)C(OC(=O)C(O)(c1ccccc1)c1ccccc1)C2 (stereo unspecified)	11.7% (inactive)
C=CCSCC1Nc2cc(Cl)c(S(N)(=O)=O)cc2S(=O)(=O)N1 (stereo unspecified)	5.8% (inactive)
Oc1c(Cl)cc(Cl)cc1Sc1cc(Cl)cc(Cl)c1O	-6.91% (inactive)
CCOc1ccc(Cc2nccc3cc(OCC)c(OCC)cc23)cc1OCC	-5.46% (inactive)
O=C1C(O)=C(O)C(=O)C(O)=C1O	10.5% (inactive)
Oc1ccc(Cl)c2cccnc12	10.3% (inactive)
COc1ccc(C2C(=O)c3ccccc3C2=O)cc1	-16% (inactive)
C[C@@](Cc1ccc(O)c(O)c1)(NN)C(=O)O	-4.83% (inactive)
O=C(O)c1ccccc1OP(=O)(O)O	-2.26% (inactive)
Nc1ccc(N=Nc2ccccc2)c(N)n1	3.23% (inactive)
C=CCc1ccc(O)c(OC)c1	-3.83% (inactive)
COc1ccc(-c2cc(C(F)F)nn2-c2ccc(S(N)(=O)=O)cc2)cc1F	-12.8% (inactive)
Cc1c(NC(=O)c2cccnc2)c(=O)n(-c2ccccc2)n1C	-15.8% (inactive)
COc1ccc2cc1Oc1ccc(cc1)C[C@H]1c3c(cc4c(c3Oc3cc5c(cc3OC)CCN(C)[C@@H]5C2)OCO4)CCN1C	-1.33% (inactive)

SMILES	inhibition
CN1CCCN=C1COC(=O)C(O)(c1ccccc1)C1CCCCC1 (stereo unspecified)	6.35% (inactive)
O=C(OCC(O)CO)c1ccccc1Nc1ccnc2cc(Cl)ccc12 (stereo unspecified)	11.2% (inactive)
Cc1cc(=O)[nH]c(=S)[nH]1	-2.01% (inactive)
COc1cccc(OC)c1C(=O)N[C@@H]1C(=O)N2[C@@H]1SC(C)(C)[C@@H]2C(=O)O	17.4% (inactive)
O=C1c2cccc(O)c2C(=O)c2c(O)cccc21	-6.73% (inactive)
CC(=O)N(O)CCCCCNC(=O)CCC(=O)N(O)CCCCCNC(=O)CCC(=O)N(O)CCCCCN	-4.7% (inactive)
CC1(C)O[C@@H]2C[C@H]3[C@@H]4C[C@H](F)C5=CC(=O)CC[C@]5(C)[C@H]4[C@@H](O)C[C@]3(C)[C@]2(C(=O)CO)O1	8.44% (inactive)
COc1cc(NS(=O)(=O)c2ccc(N)cc2)ncn1	-1.56% (inactive)
Cc1onc(-c2ccccc2)c1C(=O)N[C@@H]1C(=O)N2[C@@H]1SC(C)(C)[C@@H]2C(=O)O	8.76% (inactive)
CCCCOc1ccc(CC(=O)NO)cc1	-6.77% (inactive)
CCC(=O)O[C@H]1[C@H](O[C@@H]2[C@@H](C)[C@H](O[C@H]3C[C@@](C)(OC)[C@@H](O)[C@H](C)O3)[C@@H](C)C(=O)O[C@H](CC)[C@@](C)(O)[C@H](O)[C@@H](C)C(=O)[C@H](C)C[C@@]2(C)O)O[C@H](C)C[C@@H]1N(C)C	1.5% (inactive)
CC(=O)Nc1ccc(OCC(O)CNC(C)C)cc1 (stereo unspecified)	2.72% (inactive)
Cc1c(N(C)CS(=O)(=O)O)c(=O)n(-c2ccccc2)n1C	19.3% (inactive)
CC(=O)Nc1ccccc1	-5.03% (inactive)
O=C(CCCCC(=O)Nc1c(I)cc(I)c(C(=O)O)c1I)Nc1c(I)cc(I)c(C(=O)O)c1I	15.2% (inactive)
O=C(O)c1ccccc1C(=O)Nc1ccc(S(=O)(=O)Nc2nccs2)cc1	5.34% (inactive)
Cc1c(NC(C)C)c(=O)n(-c2ccccc2)n1C	16.7% (inactive)
CC[C@]12CCCN3CCc4c(n(c5ccccc45)[C@@](O)(C(=O)OC)C1)[C@@H]32	-2.98% (inactive)
Cc1cc(C)cc(OCC2CNC(=O)O2)c1 (stereo unspecified)	3.16% (inactive)
